Measured values: PubChem BioAssay (NCI)
The panel holds about 79,000 compounds, 15% with a hit somewhere; the sample as a whole holds those more often. Rule as the data show it: active = growth inhibition above about 70%; inactive = the rest.

Legend:
[1] = NCI Yeast Anticancer Drug Screen. Data for the rad50 strain (AID 155);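 also: 0% = growth of vehicle-only cultures of the same strain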; settings: S. cerevisiae rad50 strain growth inhibition; at 50.0 µM; stronger effect = higher value
Outline: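 Readout: growth inhibition relative to vehicle-treated cultures. Compound exposure was carried out in a genetically defined yeast strain deficient in DNA damage repair.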

[2] = NCI Yeast Anticancer Drug Screen. Data for the mec2-1 strain (AID 157); settings: S. cerevisiae mec2-1 strain, at 50.0 µM, stronger effect = higher value
Outline: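 mec2-1 yeast strain, carrying an alteration in DNA damage repair or cell cycle control, was exposed to compounds; growth inhibition was measured relative to vehicle-treated controls.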

[3] = NCI Yeast Anticancer Drug Screen. Data for the sgs1 mgt1 strain (AID 161);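 also: 0% = growth of cultures given vehicle only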; settings: S. cerevisiae sgs1 mgt1 strain, at 50.0 µM, stronger effect = higher value
Outline: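 Yeast cells carrying a defined DNA-repair defect were exposed to test compounds. Growth inhibition was measured relative to vehicle-treated controls.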

[4] = NCI Yeast Anticancer Drug Screen. Data for the cln2 rad14 strain (AID 165);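 also: 0% = growth equal to vehicle treated cultures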; settings: S. cerevisiae cln2 rad14 strain, at 50.0 µM, stronger effect = higher value
Outline: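 Yeast carrying cln2 and rad14 alterations (cell cycle control and DNA damage repair) were exposed to compounds. Growth inhibition was measured against vehicle-treated controls.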

[5] = NCI Yeast Anticancer Drug Screen. Data for the bub3 strain (AID 167); settings: S. cerevisiae bub3 mutant strain, at 50.0 µM, stronger effect = higher value
Outline: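 Readout: yeast growth inhibition, expressed relative to vehicle-only wells. The test organism is a mutant strain from a panel with lesions in DNA repair or checkpoint genes.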

[6] = NCI Yeast Anticancer Drug Screen. Data for the mlh1 rad18 strain (AID 175); settings: S. cerevisiae mlh1 rad18 strain growth inhibition; at 50.0 µM; stronger effect = higher value
Outline: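 Growth inhibition of the yeast strain was measured after compound exposure and expressed relative to vehicle-treated controls. The strain carries defined defects in DNA damage repair.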

Measured: growth inhibition

CN(C)CCNc1nc2c(no[n+]2[O-])c2ccccc12
inactive: [1] -28.9% | [2] -24.8% | [3] -14.3% | [4] -12.8% | [5] 3.35% | [6] -19.9%

CC(C)OP(=O)(OC(C)C)C(=O)Nc1ccc(Cl)cc1
inactive: [1] -24.9% | [2] 16.1% | [3] 5.85% | [4] -29.9% | [5] 16.5% | [6] -8%

O=P(N1CCCCCC1)(N1CC1)N1CC1
inactive: [1] -2.15% | [2] 11% | [3] -11.4% | [4] 3.95% | [5] -3.25% | [6] 6.35%

CC1(C)C(=O)CC[C@@]2(C)C1=CC[C@@H]1[C@@H]2CC[C@@]2(C)[C@H]1CC[C@]2(C)O
inactive: [1] 5.75% | [2] -14.8% | [3] 11.6% | [4] -21% | [5] 3.8% | [6] 7.05%

CN(C)C(=O)Oc1ccc(Cl)cc1Cl
inactive: [1] 9.2% | [2] 18.1% | [3] -5.8% | [4] -7.3% | [5] -9.35% | [6] 32.6%

CC(C)(C)SCC(NC(=O)OCc1ccccc1)C(=O)O (stereo not given)
inactive: [1] 10.8% | [2] 1.7% | [3] 14.3% | [4] 18.9% | [5] 4.25% | [6] 7%

N#CC(C#N)=Cc1ccccc1O
inactive: [1] -8.35% | [2] -2.35% | [3] -1.95% | [4] -5.95% | [5] -19.8% | [6] -9.7%

Cc1cccc2c1[se]c1ccccc12
inactive: [1] -11.5% | [2] -3.85% | [3] -12% | [4] 4.45% | [5] 2.7% | [6] -17.1%

CN(C)CCNC(=O)c1ccc(N(CCCl)CCCl)c([N+](=O)[O-])c1[N+](=O)[O-]
inactive: [1] 36.4% | [2] 20.4% | [3] 30.8% | [4] 17.6% | [5] 9.65% | [6] 34%

CS/C([S-])=N/N=C\c1ccccn1.CS/C([S-])=N/N=C\c1ccccn1.[Ni+2]
inactive: [1] 14.7% | [2] -6.75% | [3] 17.2% | [4] -35.4% | [5] 2.45% | [6] -0.45%

CC(C)=CCC12Cc3ccc(O)cc3C(C(C)CN1)C2C (stereo not given)
inactive: [1] -1.5% | [2] 9.8% | [3] 27.8% | [4] 11.8% | [5] 10.7% | [6] 25.7%

C[C@]12CC[C@H]3[C@@H](CCC4=CC(=O)CC[C@@]43C)[C@]1(O)CC[C@]2(O)C(=O)CO
inactive: [1] 11.2% | [2] -12.6% | [3] -30.4% | [4] -2.05% | [5] -17.3% | [6] -9.1%

CC(C)CC(NC(=O)CF)C(=O)O (stereo not given)
inactive: [1] 3.45% | [2] 0.05% | [3] -4.7% | [4] 1.4% | [5] 4.05% | [6] -3.05%

Cc1cc(N(CCCl)CCCl)ccc1C1N(Cc2ccc(N(CCCl)CCCl)cc2)CCCN1Cc1ccc(N(CCCl)CCCl)cc1
inactive: [1] 0.8% | [2] 7.8% | [3] -6.2% | [4] -5.1% | [5] -1.35% | [6] 25%

O=C1NC(=S)NC(=O)C1=Cc1ccco1
inactive: [1] -4.55% | [2] -19.9% | [3] -17% | [4] 27.6% | [5] -11.2% | [6] -19.6%

O=P(Oc1ccccc1)(N1CCCC1)N1CCCC1
inactive: [1] 27.9% | [2] 18.4% | [3] 11.9% | [4] 18.1% | [5] 36.5% | [6] 8.15%

Cc1ccc(N2CCNCC2C)cc1 (stereo not given)
inactive: [1] 6.15% | [2] -13.2% | [3] -4.6% | [4] 8.95% | [5] -9.25% | [6] 11.2%

CC1CC(C)(C)[N+](C)(CCC(C(N)=O)(c2ccccc2)c2ccccc2)C1 (stereo not given)
inactive: [1] -8.2% | [2] -5.15% | [3] -7.8% | [4] 12.3% | [5] -16.4% | [6] 3.05%

O=C(NC(c1ccccc1)(c1ccccc1)c1ccccc1)N(CCCl)CCCl
inactive: [1] 5.95% | [2] 20.7% | [3] 12.9% | [4] 5.3% | [5] 39.5% | [6] -7.5%

COC1CC2C=CC3C4OC2(/C(C)=C/C(C)C(C(C)O)OC1=O)C3C(O)C(C)C4OC(=O)c1ccc[nH]1 (stereo not given)
inactive: [1] 14.7% | [2] 6.35% | [3] 13.3% | [4] 10.7% | [5] -2.85% | [6] 14.1%
